Source: PubChem BioAssay
A selection: hits, their analogues and other compounds. The true share with any hit is near 6.9%.
SW480 rereplic = inducers of DNA re-replication in SW480 colon cancer cells. SW480 DNA re-replication, Hoechst DNA content imaging, 48 h. Potency, µM (titrated, usually from 46.1 µM), for the others: at the highest dose re-replication activation, actives largely listed as activators. actives 1.8% (n = 340,000). AID 624297; note: potency is the fitted concentration of half-maximal effect; % of control where 0% means no effect; nearly all actives have a fitted effect of over 55% in size
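Quantitative HTS format with DMSO vehicle controls; 48 hr drug incubation at 37 C, then 40 min Hoechst staining and scanning imager measurement at 405 nm excitation.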
Giardia kill = Giardia lamblia killing; Giardia lamblia trophozoite viability; activity change, % at 7.66 µM, hits read low; actives 0.15% (n = 340,000); AID 540267; in the data active = activity change below about -80%; inconclusive = between about -30% and that limit;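 note: parasites exposed to compound for two days anaerobically before the ATP read; % is set by controls: 0 for no effect and ±100 for the full control effect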
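ATP-content bioluminescence gauges trophozoite survival. Cells (100/well) receive compound and incubate anaerobically for 48 hrs at 37 deg C; detection reagent follows for 15-30 min at room temperature.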
S-ASM inh = inhibitors of human secretory acid sphingomyelinase; P17405; placental ASM, HMU-PC fluorogenic substrate, 60 min; Potency, µM (series often up to 57.5 µM), without a hit: at the highest dose activity change, negative = inhibition, most hits filed as inhibitors; actives 0.006% (n = 340,000); note: potency is the fitted concentration of half-maximal effect
Target sequence (P17405 47-631 limits assumed): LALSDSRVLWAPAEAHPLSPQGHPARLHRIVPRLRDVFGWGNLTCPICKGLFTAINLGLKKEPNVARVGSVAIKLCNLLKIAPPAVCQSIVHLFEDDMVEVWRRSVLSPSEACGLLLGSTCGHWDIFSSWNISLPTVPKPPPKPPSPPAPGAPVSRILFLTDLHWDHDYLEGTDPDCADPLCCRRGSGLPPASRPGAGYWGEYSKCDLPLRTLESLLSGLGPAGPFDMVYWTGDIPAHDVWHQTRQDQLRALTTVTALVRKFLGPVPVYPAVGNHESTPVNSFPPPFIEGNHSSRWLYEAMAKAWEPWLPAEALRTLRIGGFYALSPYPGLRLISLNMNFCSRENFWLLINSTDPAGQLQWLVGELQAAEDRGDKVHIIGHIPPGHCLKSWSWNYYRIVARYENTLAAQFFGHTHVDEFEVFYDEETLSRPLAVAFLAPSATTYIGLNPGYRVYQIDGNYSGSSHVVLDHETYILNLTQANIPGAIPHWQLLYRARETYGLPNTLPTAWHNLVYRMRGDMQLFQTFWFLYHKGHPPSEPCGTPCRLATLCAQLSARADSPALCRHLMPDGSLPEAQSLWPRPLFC
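qHTS format. ASM enzyme prepared from human placenta hydrolyses the fluorogenic substrate HMU-PC0 (9 uM final) over 60 min at 37 °C after a 10 min compound preincubation.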
MCF10A rerep = DNA re-replication induction in MCF 10a cells | actives 2.9% (n = 350,000) | AID 624296 | MCF 10A DNA re-replication, Hoechst nuclear intensity, 48 h | Potency, µM (doses to about 46.1 µM), for the others: at the highest dose activity, positive = re-replication, usual class: activators; note: potency is the fitted concentration of half-maximal effect; % of control where 0% means no effect; nearly all actives have a fitted effect of over 50% in size
KB-3-1 cytotox = KB-3-1 parental cell cytotoxicity | actives 1.4% (n = 400,000) | Potency, µM (top dose mostly 46.1 µM), most hits filed as cytotoxic | KB-3-1 viability, CellTiter-Glo ATP luminescence, 72 h; note: potency is the fitted concentration of half-maximal effect; % is set by controls: 0 for no effect and ±100 for the full control effect; nearly all actives have a fitted effect of over 60% in size
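KB-3-1 cells, DMEM (no phenol red) + 10% FBS; compound by pin transfer, 72 h, 37 °C. Readout: CellTiter-Glo luminescence after 10 min. Data normalized, curve-fitted.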
KB-V1 cytotox = kills drug-selected multidrug resistant KB-V1 cells. KB-V1 MDR cells viability, CellTiter-Glo, 72 h. Potency, µM (highest dose often 46.1 µM), actives largely listed as cytotoxic. actives 3.4% (n = 400,000). AID 1347076; note: potency is the fitted concentration of half-maximal effect; % is set by controls: 0 for no effect and ±100 for the full control effect; nearly all actives have a fitted effect of over 60% in size
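Cytotoxicity toward P-gp-expressing KB-V1 cells was determined as loss of CellTiter-Glo luminescence after 72 h at 37 degrees C. Compounds were tested in quantitative HTS format across a concentration range, with curves fitted to normalized data.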
* = called active by the depositor; ! = not active in a repeat; [ ] = another dose, or the depositor's remark. Unless noted, calls come from the whole dose curve; as a rule, active = well fitted curve in the direction sought with a large enough effect; inconclusive = small, poorly fitted or top-dose-only effect, or another doubt; inactive = no such curve, though single readings can be large; an effect the other way counts as inactive or inconclusive.

Results for O=C(C[C@H]1CC[C@H]2[C@@H](COC[C@@H](O)CN2S(=O)(=O)c2ccc(F)cc2)O1)N[C@@H]1CCN(Cc2ccccc2)C1 ?
KB-3-1 cytotox: inactive; KB-V1 cytotox: inactive

How did COc1ccc(C(O)(c2ccccc2OC)C(CN2CCOCC2)c2ccccc2)cc1 (centres undefined) do in these assays?
SW480 rereplic: 2%; Giardia kill: -7; S-ASM inh: 8%; MCF10A rerep: 5%; KB-3-1 cytotox: inconclusive; KB-V1 cytotox: 21µM*

How did Cc1ccc(Sc2c(C)nn(C(=O)c3ccc(Cl)cc3)c2C)cc1 do in these assays?
KB-3-1 cytotox: inactive; KB-V1 cytotox: inactive

Results for CCOc1ccc(NC(=O)c2c(C)nn(-c3ccc(F)cc3)c2-n2cccc2)cc1 ?
KB-3-1 cytotox: inactive; KB-V1 cytotox: inactive

How did O=C(NCc1ccco1)c1cc2ccc(O)cc2oc1=O do in these assays?
SW480 rereplic: inconclusive; Giardia kill: -3; S-ASM inh: inactive; MCF10A rerep: 5.8µM*; KB-3-1 cytotox: inconclusive; KB-V1 cytotox: inactive

Results for COc1cccc(CN(C)CC(=O)Nc2cccc(S(=O)(=O)N(C)c3ccccc3)c2)c1OC ?
SW480 rereplic: -2%; Giardia kill: -1; S-ASM inh: -1%; MCF10A rerep: inconclusive; KB-3-1 cytotox: inconclusive; KB-V1 cytotox: 2.6µM*

Results for O=c1/c(=C\c2cccn2-c2ccccc2)sc2nc3ccccc3n12 ?
SW480 rereplic: -6%; Giardia kill: -8; S-ASM inh: 2%; MCF10A rerep: inconclusive; KB-3-1 cytotox: inactive; KB-V1 cytotox: inactive

How did O=C(C(=O)N1CCN(C(=O)c2ccco2)CC1)c1ccccc1 do in these assays?
KB-3-1 cytotox: inactive; KB-V1 cytotox: inactive

Results for COc1ccc2c(c1)nc(SCC(=O)c1ccc(Br)s1)n2C ?
SW480 rereplic: inconclusive; Giardia kill: -15; S-ASM inh: -4%; MCF10A rerep: 15µM*; KB-3-1 cytotox: inactive; KB-V1 cytotox: inconclusive

How did COc1ccnc(Oc2ccc(F)cc2)c1C(=O)N/C=N/OCc1ccc(Cl)cc1Cl do in these assays?
SW480 rereplic: 2.3µM*; Giardia kill: 23; S-ASM inh: -3%; MCF10A rerep: inconclusive; KB-3-1 cytotox: inactive; KB-V1 cytotox: inconclusive

What do the screens show for `CC[n+]1c(/C=C2/C=C(C)CC(C)(C)C2)sc2ccc(OC)cc21`?
SW480 rereplic: inconclusive; Giardia kill: 1; S-ASM inh: -5%; MCF10A rerep: 16µM*; KB-3-1 cytotox: 21µM*; KB-V1 cytotox: inactive

Results for OC(CCCN1CCCCC1)(c1ccccc1)c1ccc(C(F)(F)F)cc1 (centres undefined) ?
SW480 rereplic: inconclusive; Giardia kill: 1; S-ASM inh: -5%; MCF10A rerep: 21µM*; KB-3-1 cytotox: inactive; KB-V1 cytotox: inactive

What do the screens show for `COc1c(/C=N/NC(N)=S)c(C)nn1-c1ccccc1`?
SW480 rereplic: 3%; Giardia kill: -7; S-ASM inh: 4%; MCF10A rerep: 4%; KB-3-1 cytotox: inconclusive; KB-V1 cytotox: 9.2µM*

What do the screens show for `Cc1ccc(NC(=S)NCC(C)CSc2ccc(Cl)cc2)cc1` (centres undefined)?
SW480 rereplic: inconclusive; Giardia kill: 1; S-ASM inh: -3%; MCF10A rerep: 18%; KB-3-1 cytotox: inactive; KB-V1 cytotox: inactive

Results for CC(C)c1nn2c(=O)cc(COC(=O)CNC(=O)c3ccccc3Cl)nc2s1 ?
KB-3-1 cytotox: inactive; KB-V1 cytotox: inconclusive
